The record followed here is PubChem BioAssay (Tox21).

Each structure is given as a SMILES string. Inconclusive results are not listed. A call without a number means that no potency is given here. Values without a mark were called inactive. Activity calls are given as the source filed them. The call rests on the fitted dose curve; in most records, active means well fitted cell-killing curve with a large enough effect in the repeat runs; inconclusive means weak or mixed curves; inactive means flat fitted curve, though single readings scatter.
Potency means the concentration at half of the fitted maximal effect.

The assay in a line: qHTS RealTime-Glo MT Cell Viability Assay in HepG2 cells - 32 hour (AID 1224877). Further: nearly all actives have a fitted effect of over 55% in size. Particulars: RealTime-Glo luminescence; series mostly up to 76.8 µM. The text has this:
U.S. Tox21 Program National Center for Advancing Translational Sciences [NCATS] NIH Chemical Genomics Center [NCGC] U.S. Environmental Protection Agency [EPA] National Institutes of Environmental Health Sciences [NIEHS] National Toxicology Program [NTP] U.S. Food and Drug Administration [FDA] Tox21 Assay Overview: Measure of cell viability is critical in the cell-base assay. Analysis of cell viability is necessary for the characterization of cell responses to cytotoxic drugs and environmental stress. A RealTime-Glo MT Cell Viability Assay to monitor cell viability in real time of continues cell culture during 40 hours of compound treatment was used to screen Tox21 10K library compounds in HepG2 cells. The RealTime-Glo MT Cell Viability Assay is a nonlytic, homogeneous, bioluminescent method to measure cell viability in real time using a simple, plate-based method. The assay involves adding NanoLuc luciferase and a cell-permeant prosubstrate to cells in culture. Viable cells reduce the proprietary prosubstrate to generate a substrate for NanoLuc luciferase. This substrate diffuses from cells into the surrounding culture medium, where it is rapidly used by the NanoLuc Enzyme to produce a luminescent signal. The signal correlates with the number of viable cells, making the assay well suited for cytotoxicity studies.
Tox21 Assay Protocol Summary: The mixture of HepG2 cell suspension and reagents were dispensed at 600cells/6 ul/well in 1536-well tissue culture treated black solid bottom plates using a Multidrop dispenser. After the assay plates were incubated at a 37 C/5% CO2 incubator for 5 hours, 23 nL of compounds dissolved in DMSO, positive and negative controls was transferred to the assay plate by a pintool work station. The plates were incubated at 37 C for 40 hours. The luminescence intensity were measured at 0h, 8h, 16h, 24h, 32h and 40h time points using ViewLux plate reader during compound treatment.
As to `CC[C@H](NC(C)C)[C@H](O)c1ccc(O)c2[nH]c(=O)ccc12`, the Potency result was “inactive”. Still for that read-out and setting: the entry for `CC(CN=Cc1ccccc1O)N=Cc1ccccc1O` (stereo not given) is “inactive”.

With `CC(C)C[C@H](NC(=O)[C@H](Cc1ccccc1)NC(=O)c1cnccn1)B(O)O`, the Potency is 30.1 nM (active). On to `O=C1c2ccccc2C(=O)c2c1ccc(O)c2O`, for which the Potency entry is “inactive”. Still for that read-out and setting: the entry for `O=C(OCCN1CCOCC1)c1cccnc1Nc1cccc(C(F)(F)F)c1` is “inactive”; for `O=S(=O)(O)c1cc(Cl)c(Cl)cc1Cl` it is “inactive”. With `COc1ccc(CN(CCN(C)C)c2ncccn2)cc1`, the Potency entry was “inactive”.

With `CCCCOc1ccc(N)cc1`, the Potency result is “inactive”. Turning to `N#CCCCC(C#N)CCC#N` (stereo not given), the Potency result was “inactive”. On the same count and under the same terms, under `O=[N+]([O-])c1ccc(Cl)cc1Cl` stands “inactive”. Regarding `CC(C)(Cc1c[nH]c2ccccc12)NCC(O)COc1ccccc1C#N` (stereo not given), the Potency entry was “inactive”. In the case of `C=CC(O)CCCCC` (stereo not given), the Potency entry is “inactive”. Still for that read-out and setting: under `CC(C)Oc1ccccc1O` stands “inactive”; under `CCOc1cc(OCC)c(C(C)=O)cc1OCC`, “inactive”; under `C/C=C1\[C@H]2C=C(C)C[C@]1(N)c1ccc(=O)[nH]c1C2`, “inactive”. On the same count and under the same terms, under `CCCCCC1CCC(=O)O1` (stereo not given) stands “inactive”; under `O=C(O)c1ccncc1`, “inactive”.

Regarding `O=C(C1CCCCC1)N1CC(=O)N2CCCc3ccccc3C2C1` (stereo not given), the Potency result is “inactive”.

On to `CCCCCCCCCCCCCCCCCCCl`, for which the activity change, negative = cytotoxic was 2.68% [at 6.97 µM].

As for `Nc1ccc(C(=O)Oc2ccccc2)c(O)c1`, the Potency entry is “inactive”. Same read-out and setting: under `S=c1[nH][nH]c(=S)s1` stands “inactive”. The same measure, in the same setting: under `OCCCO` stands “inactive”. Same read-out and setting: under `CCCc1nc(C)c2c(=O)[nH]c(-c3cc(S(=O)(=O)N4CCN(CC)CC4)ccc3OCC)nn12` stands “inactive”; under `CCCC(=O)OCc1ccccc1`, “inactive”; under `CCCCCCCCC(=O)OCC(C)OC(=O)CCCCCCCC` (stereo not given), “inactive”.

For `O=C(OCCCCCOC(=O)c1ccccc1)c1ccccc1`, the Potency entry was “inactive”. As to `CC(C)(C)N`, the Potency entry is “inactive”. The same measure, in the same setting: the entry for `CCCCC(CC)COCCC#N` (stereo not given) is “inactive”. The same measure, in the same setting: under `C=C(C)C(=O)OCCCCCCCCCCOC(=O)C(=C)C` stands “inactive”; under `CCC1=C(C)CN(C(=O)NCCc2ccc(S(=O)(=O)NC(=O)NC3CCC(C)CC3)cc2)C1=O` (stereo not given), “inactive”; under `Clc1ccccc1-c1nc(-c2ccncc2)no1`, “inactive”.

Regarding `Oc1ccc(Oc2ccccc2)cc1`, the Potency result is “inactive”.

Turning to `Cc1nc2sccn2c(=O)c1CCN1CCC(=C(c2ccc(F)cc2)c2ccc(F)cc2)CC1`, the Potency result was “inactive”.

As for `CCCCCCCCCCCCCCCCC(=O)O`, the Potency entry is “inactive”.

Regarding `COC=O`, the activity change, negative = cytotoxic was 2.87% [at 6.97 µM].

For `Cc1c(N=C=O)cccc1N=C=O`, the Potency entry was “inactive”. The same measure, in the same setting: the entry for `COC(=O)C(C)(C)C` is “inactive”; for `C=C[Si](OCC)(OCC)OCC` it is “inactive”. Turning to `O=C1CCCN1CCO`, the Potency result was “inactive”.

For the compound `Nc1ccc(F)cc1F`, the Potency entry is “inactive”.
